What all share (assay): protein-binding microarray (PBM); PBM: ~300 nM protein, 6 mM HEPES pH 7.8, 80 mM KCl, 0.5 mM EDTA, 0.5 mM EGTA, 6% glycerol, 35 ng/ul poly-dIdC, 1% milk, 1 h, room temperature; Ap Aiptasia and Nv Nematostella (sea anemones) / Co Capsaspora / Aq Amphimedon (sponge) / Dm Drosophila / Hu human; RHD is the Rel homology domain; high values mean tight binding
Holding throughout (settings): dsDNA, one strand shown

The target of experiment [1] is T1, GST-Ap-NF-kB RHD (Exaiptasia pallida (Aiptasia), UniProt A0A913YAJ5 2-422).
T1 sequence: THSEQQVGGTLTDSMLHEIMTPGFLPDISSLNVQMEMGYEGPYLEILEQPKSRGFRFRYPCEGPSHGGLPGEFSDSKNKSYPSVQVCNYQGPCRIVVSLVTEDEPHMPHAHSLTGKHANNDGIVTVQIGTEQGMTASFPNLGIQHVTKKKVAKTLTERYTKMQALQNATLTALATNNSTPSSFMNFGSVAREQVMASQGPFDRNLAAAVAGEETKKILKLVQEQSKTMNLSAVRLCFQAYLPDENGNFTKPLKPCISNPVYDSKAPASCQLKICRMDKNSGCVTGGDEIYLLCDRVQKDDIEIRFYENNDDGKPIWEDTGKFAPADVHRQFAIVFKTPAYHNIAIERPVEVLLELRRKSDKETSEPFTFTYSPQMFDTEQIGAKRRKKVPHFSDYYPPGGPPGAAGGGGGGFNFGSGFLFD

The target of experiment [2] is T2, GST-Nv-NF-kB (Cys allele) (Nematostella vectensis, UniProt E5G601 2-411).
T2 sequence: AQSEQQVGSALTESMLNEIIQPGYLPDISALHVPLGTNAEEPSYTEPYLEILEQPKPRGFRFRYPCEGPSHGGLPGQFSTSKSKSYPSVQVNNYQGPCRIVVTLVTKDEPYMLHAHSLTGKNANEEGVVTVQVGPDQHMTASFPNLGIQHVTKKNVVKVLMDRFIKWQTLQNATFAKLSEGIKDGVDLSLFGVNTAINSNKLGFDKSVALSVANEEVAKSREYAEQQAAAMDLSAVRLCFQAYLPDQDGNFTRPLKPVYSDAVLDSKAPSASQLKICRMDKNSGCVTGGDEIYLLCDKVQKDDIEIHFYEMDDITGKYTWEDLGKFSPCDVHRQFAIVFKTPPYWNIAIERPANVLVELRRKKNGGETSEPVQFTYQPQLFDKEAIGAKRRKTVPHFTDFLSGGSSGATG

In experiment [3] the target is T3, GST-Co-NF-kB (Capsaspora owczarzaki, UniProt F1ARL5 200-546).
T3 sequence: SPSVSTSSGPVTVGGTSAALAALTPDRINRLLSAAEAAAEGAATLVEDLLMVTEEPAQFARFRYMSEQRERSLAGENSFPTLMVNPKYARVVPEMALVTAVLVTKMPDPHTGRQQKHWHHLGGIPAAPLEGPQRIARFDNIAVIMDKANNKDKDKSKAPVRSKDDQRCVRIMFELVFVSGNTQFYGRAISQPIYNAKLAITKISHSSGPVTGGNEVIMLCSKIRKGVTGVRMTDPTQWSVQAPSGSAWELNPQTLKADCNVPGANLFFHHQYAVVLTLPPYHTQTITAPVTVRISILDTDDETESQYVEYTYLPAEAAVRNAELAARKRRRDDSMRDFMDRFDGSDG

Experiment [4] concerns the target T4, GST-Dm-Relish (Drosophila melanogaster, UniProt Q94527 99-473).
T4 sequence: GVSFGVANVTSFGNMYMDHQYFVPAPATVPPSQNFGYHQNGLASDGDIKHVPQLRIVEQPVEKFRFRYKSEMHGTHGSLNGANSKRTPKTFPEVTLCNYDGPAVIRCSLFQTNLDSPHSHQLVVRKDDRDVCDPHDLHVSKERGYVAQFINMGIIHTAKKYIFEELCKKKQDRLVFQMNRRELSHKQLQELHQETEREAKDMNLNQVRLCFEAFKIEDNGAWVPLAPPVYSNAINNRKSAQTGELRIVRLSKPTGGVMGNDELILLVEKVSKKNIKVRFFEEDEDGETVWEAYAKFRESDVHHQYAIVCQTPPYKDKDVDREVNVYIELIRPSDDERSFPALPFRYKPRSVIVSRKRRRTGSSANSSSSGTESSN

Experiment [5] addresses T5, GST-Aq-NF-kB (Amphimedon queenslandica, UniProt A9Y5G7 2-389).
T5 sequence: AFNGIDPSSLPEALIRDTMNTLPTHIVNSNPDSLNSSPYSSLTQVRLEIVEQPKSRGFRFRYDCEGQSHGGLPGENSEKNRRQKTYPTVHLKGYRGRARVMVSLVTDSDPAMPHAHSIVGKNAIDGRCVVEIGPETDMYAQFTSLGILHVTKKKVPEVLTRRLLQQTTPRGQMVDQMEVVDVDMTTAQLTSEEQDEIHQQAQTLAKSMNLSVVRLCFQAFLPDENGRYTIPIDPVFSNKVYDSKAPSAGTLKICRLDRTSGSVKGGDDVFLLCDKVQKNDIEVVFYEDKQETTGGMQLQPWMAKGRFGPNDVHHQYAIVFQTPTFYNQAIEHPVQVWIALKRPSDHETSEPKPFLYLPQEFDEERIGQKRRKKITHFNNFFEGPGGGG

Turning to “CCGATTAACATCAAGAGACCCCCTGATGTTAATCGGGTCTTGATTCGCTTGACGCTGCTG”, the binding signal in experiment [1] came out at 5.03 z-score; in experiment [2], 2.88 z-score; in experiment [3] it was 2.08 z-score; in experiment [4] it was 3.99 z-score; in experiment [5], 3.76 z-score.

As to “CCGATTAACATCAGGGATTACCATGATGTTAATCGGGTCTTGATTCGCTTGACGCTGCTG”, the binding signal came out at 3.4 z-score in experiment [1]; 1.46 z-score in experiment [2]; 1.11 z-score in experiment [3]; 6.01 z-score in experiment [4]; 3.67 z-score in experiment [5].

Turning to “CCGATTAACATCAGGGGAGTACATGATGTTAATCGGGTCTTGATTCGCTTGACGCTGCTG”, the binding signal in experiment [1] turned out to be 4.22 z-score; in experiment [2], 2.88 z-score; in experiment [3] it was 3.31 z-score; in experiment [4], 6.35 z-score; in experiment [5], 3.06 z-score.

Consider “CCGATTAACATCAGGGAAACCACTGATGTTAATCGGGTCTTGATTCGCTTGACGCTGCTG”, for which the binding signal in experiment [1] is 3.4 z-score; in experiment [2] it was 4.47 z-score; in experiment [3], 3.12 z-score; in experiment [4] it was 8.4 z-score; in experiment [5] it was 6.48 z-score.

With “CCGATTAACATCACCCAACCCCCTGATGTTAATCGGGTCTTGATTCGCTTGACGCTGCTG”, the binding signal is 4.6 z-score in experiment [1]; 2.94 z-score in experiment [2]; 2.21 z-score in experiment [3]; 4.3 z-score in experiment [4]; 3.45 z-score in experiment [5].

As to “CCGATTAACATCAAGTACCCCCATGATGTTAATCGGGTCTTGATTCGCTTGACGCTGCTG”, the binding signal in experiment [1] stood at 4.72 z-score; in experiment [2], 2.7 z-score; in experiment [3] it was 4.36 z-score; in experiment [4], 2.25 z-score; in experiment [5] it was 2.6 z-score.

Regarding “CCGATTAACATCAAATCTTTCCCTGATGTTAATCGGGTCTTGATTCGCTTGACGCTGCTG”, the binding signal in experiment [1] came to 3.05 z-score; in experiment [2] it was 5.25 z-score; in experiment [3], 5.78 z-score; in experiment [4], 1.24 z-score; in experiment [5], 4.92 z-score.

Consider “CCGATTAACATCACGGGAAACCCTGATGTTAATCGGGTCTTGATTCGCTTGACGCTGCTG”, for which the binding signal in experiment [1] was found to be 4.31 z-score; in experiment [2] it was 4.16 z-score; in experiment [3] it was 3.68 z-score; in experiment [4], 7.56 z-score; in experiment [5], 5.65 z-score.

Consider “CCGATTAACATCACTGGGAAAACTGATGTTAATCGGGTCTTGATTCGCTTGACGCTGCTG”, for which the binding signal was 1.79 z-score in experiment [1]; 2.36 z-score in experiment [2]; 5.25 z-score in experiment [3]; 1.48 z-score in experiment [4]; 1.81 z-score in experiment [5].

As for “CCGATTAACATCAGGCATTCCCATGATGTTAATCGGGTCTTGATTCGCTTGACGCTGCTG”, the binding signal in experiment [1] was determined as 1.57 z-score; in experiment [2] it was 2 z-score; in experiment [3], 1.54 z-score; in experiment [4], 3.64 z-score; in experiment [5], 2.75 z-score.

In the case of “CCGATTAACATCAAAATCTTCCCTGATGTTAATCGGGTCTTGATTCGCTTGACGCTGCTG”, the binding signal in experiment [1] came out at 5.74 z-score; in experiment [2], 5.94 z-score; in experiment [3], 4.16 z-score; in experiment [4] it was 1.48 z-score; in experiment [5], 5.28 z-score.

With “CCGATTAACATCAAAACAATCCCTGATGTTAATCGGGTCTTGATTCGCTTGACGCTGCTG”, the binding signal came to 2.49 z-score in experiment [1]; 3.19 z-score in experiment [2]; 1.41 z-score in experiment [3]; 2.25 z-score in experiment [4]; 4.66 z-score in experiment [5].

The values above are taken from publication PMC5700166.
